Measurements taken from PubChem BioAssay (NCI).
About 83,000 compounds went through this panel and 20% of them were active in at least one assay; those are over-represented in the sample as a whole.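 Negative percent growth values reflect cell death: -40 means 40% of the cells present at the start died, and -100 means all died.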 Values without a mark were called inactive. Active and inactive are the calls of the source. The calls were made as follows: active = growth percent below 10; inactive = the rest.

Legend:
Test in all cases: NCI-60 one-dose screen, 48 h (100 = growth as untreated, 0 = no growth, -100 = all killed)
Settings in all cases: 10 µM unless noted
NCI-H23 lung = tested on: NCI-H23 lung
NCI-H226 lung = tested on: NCI-H226 lung
NCI-H322M lung = tested on: NCI-H322M lung
HOP-62 NSCLC = tested on: HOP-62 NSCLC
NCI-H460 lung = tested on: NCI-H460 lung
A549/ATCC NSCLC = tested on: A549/ATCC NSCLC
786-0 renal = tested on: 786-0 renal
COLO 205 colon = tested on: COLO 205 colon
DU-145 prostate = tested on: DU-145 prostate
MALME-3M melanoma = tested on: MALME-3M melanoma
MDA-MB-231 breast = tested on: MDA-MB-231 breast
RXF 393 renal = tested on: RXF 393 renal
SF-268 CNS = tested on: SF-268 CNS
SF-295 CNS = tested on: SF-295 CNS
SF-539 CNS = tested on: SF-539 CNS
UACC-257 melanoma = tested on: UACC-257 melanoma
M14 melanoma = tested on: M14 melanoma
K-562 leukemia = tested on: K-562 leukemia
HOP-92 NSCLC = tested on: HOP-92 NSCLC

Row | SMILES | growth (NCI-H23 lung) | growth (NCI-H226 lung) | growth (NCI-H322M lung) | growth (HOP-62 NSCLC) | growth (NCI-H460 lung) | growth (A549/ATCC NSCLC) | growth (786-0 renal) | growth (COLO 205 colon) | growth (DU-145 prostate) | growth (MALME-3M melanoma) | growth (MDA-MB-231 breast) | growth (RXF 393 renal) | growth (SF-268 CNS) | growth (SF-295 CNS) | growth (SF-539 CNS) | growth (UACC-257 melanoma) | growth (M14 melanoma) | growth (K-562 leukemia) | growth (HOP-92 NSCLC)
1 | CC(C)(C)OC(=O)N1CCCN(CCNc2nccc(-c3c(-c4cccc(O)c4)nc4sccn34)n2)S1(=O)=O | 94.1% | 91.1% | 92.6% | 115% | 91.4% | 101% | 87.3% | 46.2% | 85% | 17.9% | 84.3% | 78.5% | 110% | 112% | 104% | 62.3% | 16.7% | – | –
2 | CC1=C(/C=C/C(C)=C/C=C(C(=O)O)\C(C)=C\C(=O)O)C(C)(C)CCC1 | 101% | 112% | 103% | 108% | 104% | 93.7% | 99.5% | 112% | 109% | 128% | 98.6% | 106% | 100% | 130% | 93.6% | 92.4% | 101% | 87% | –
3 | Cc1[nH]c2ccccc2c1C1=CC(=O)C=CC1=O | 92.8% | 94.2% | 120% | 94.7% | 111% | 93.2% | 84.3% | 55.7% | 103% | 123% | 87.7% | 115% | 83.7% | 127% | 79.1% | 91.6% | 79.4% | 33.4% | –
4 | Cc1cccc(N=NC(=S)NNc2cccc(C)c2)c1 | 102% | 101% | 101% | 101% | 112% | 105% | 111% | 116% | 122% | 108% | 93.5% | 115% | 135% | 104% | 108% | 105% | 108% | 105% | –
5 | COc1cc(C2CC(=O)Nc3c2cnn3C)cc(OC)c1OC (configuration not stated) | 108% | 104% | 100% | 98.2% | 117% | – | 103% | 110% | 108% | 97.7% | 118% | 124% | 112% | 105% | 103% | 101% | 103% | – | –
6 | N/C(=N\OC(=O)c1ccccc1)C(C(=O)NOC(=O)c1ccccc1)C1CCCCC1 (configuration not stated) | 49.3% | 100% | 84.7% | -7% (active) | 34.5% | 1.51% (active) | 76% | 77.3% | 57.7% | 85.3% | 81.8% | 82.1% | 31.9% | 41.6% | 75.1% | 92.2% | 75.2% | 2.85% (active) | –
7 | O=C(Nc1cccc(N=Cc2c(O)ccc3ccccc23)c1)c1ccccc1 | 95.8% | 94.1% | 95% | 86.9% | 111% | 94.7% | 93.4% | 105% | 98.2% | 102% | 94.1% | 90.4% | 89.1% | 95.2% | 90.5% | 91.6% | 91.1% | 97.3% | –
8 | CC(C)(CCc1ccccn1)C(=O)CCCc1ccccn1 | 106% | 104% | 116% | 105% | 106% | 99% | 99.9% | 96.4% | 109% | 70.4% | 96.2% | 117% | 105% | 120% | 114% | 109% | 98.7% | 95% | –
9 | Cc1nn(-c2ccccc2)c2nc3c(nc12)C1=NCCN1C(c1ccc(Cl)cc1)N3 (configuration not stated) | 92.8% | – | 77.4% | 87.7% | 82.9% | 88.9% | 76.6% | -82.9% (active) | 89.9% | 7.76% (active) | 66.8% | 70% | 84.9% | 94.6% | 95.1% | – | – | 5.26% (active) | 30.2%
